Counter-ions that a name gives are not always drawn. ± gives the standard deviation.

For assay [1], the system named is Jurkat. Nature of the assay: mean cell size (FSC-A) relative to DMSO control (fraction of control); higher = larger cells. The note with it: 48 h. In short, it runs like this: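 Jurkat cells seeded at 600 cells/µl were incubated 1 h, then exposed for 48h to the Enzo Screen-Well FDA Approved Drug Library v2.0 at 25µM in 0.9% (v/v) final DMSO. Drugs that cut counts below 20% of controls were diluted 10-fold and retested, down to 25nM. Cell count and mean cell size (forward scatter area) were read on an Accuri C6 flow cytometer, relative to solvent-only controls. Plates held 6-12 controls; values are means of 3 biological replicates.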

In assay [2] the test system is Jurkat. The assay can be described thus: cell count relative to DMSO control (fraction of control); higher = more cells (less growth inhibition). The conditions noted are these: 48 h.

Consider `COc1cc(C(C)=O)ccc1OCCCN1CCC(c2noc3cc(F)ccc23)CC1` [Iloperidone] (concentration: 25 µM), for which the mean cell size in the assay with Jurkat [1] was determined as 0.954 ± 0.031. Further, the cell count in the assay with Jurkat [2] is 0.734 ± 0.088.

In turn, `COc1ccc(O)cc1` [Mequinol] (concentration: 25 µM) gave a mean cell size in the assay with Jurkat [1] of 1.15 ± 0.034. In the assay with Jurkat [2], this compound yielded a cell count of 0.863 ± 0.063.

In the assay on Jurkat [1], `COc1ccc(CCN(C)CCCC(C#N)(c2ccc(OC)c(OC)c2)C(C)C)cc1OC` (stereo not drawn) [Verapamil·HCl] (concentration: 25 µM) came in with a mean cell size of 0.939 ± 0.025. The compound also displayed a cell count in the assay on Jurkat [2] of 0.756 ± 0.042.

On to `Nc1nc(NC2CC2)c2ncn([C@H]3C=C[C@@H](CO)C3)c2n1` [Abacavir Sulfate] (concentration: 25 µM), for which the mean cell size in the assay on Jurkat [1] was determined as 1.1 ± 0.033. For the same compound, in the assay with Jurkat [2], the cell count came out at 0.858 ± 0.15.

The values are drawn from the supplement of paper PMC4709259.
